D3 antag = qHTS of D3 Dopamine Receptor Antagonist: qHTS. D3R cells, DiscoveRx beta-arrestin luminescence, antagonist mode; stronger effect = lower value. max response, negative = inhibition, %. actives 2.5% (n = 360,000). AID 652054, 2013; in the data active = max response below about -50%; inconclusive = no clear call, values can overlap the other calls
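Cells expressing the human receptor were seeded at 1500 cells/well, incubated overnight at 37 degrees C in 5% CO2, then exposed to library compounds with dopamine controls for 90 minutes at 37 degrees C before luminescent detection.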
PTHR1 agonist = qHTS for PTHR1 Agonists: Primary Screen | actives 0.075% (n = 410,000) | HEK293 GP2 PTHR1 cells, GloSensor cAMP luminescence, 1 h | Potency, µM (doses to about 115 µM), usual class: activators | Parathyroid hormone/parathyroid hormone-related peptide receptor (Homo sapiens), Q03431; also: nearly all actives have a fitted effect of over 55% in size
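HEK-293-derived GP2 cells expressing PTHR1 and a GloSensor cAMP reporter, 3,000/well, plated overnight, given luciferin plus IBMX (each 0.5 mM as added) for 1 h at 37 °C, then compound for 1 h at 37 °C. Luminescence was read after 15 min at room temperature.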
CBFb-RUNX1 inh = qHTS Assay for Compounds Blocking the Interaction Between CBF-beta and RUNX1 for the Treatment of Acute Myeloid Leukemia. Runt-related transcription factor 1 (Homo sapiens) + Core-binding factor subunit beta …. AID 1477, 2009. 230,000 tested, under 10 active. Potency, µM (highest dose often 59.8 µM), most hits filed as inhibitors. AlphaScreen CBFb-His/RUNX1-biotin binding, biochemical
Target sequence (Q01196 whole entry, looked up): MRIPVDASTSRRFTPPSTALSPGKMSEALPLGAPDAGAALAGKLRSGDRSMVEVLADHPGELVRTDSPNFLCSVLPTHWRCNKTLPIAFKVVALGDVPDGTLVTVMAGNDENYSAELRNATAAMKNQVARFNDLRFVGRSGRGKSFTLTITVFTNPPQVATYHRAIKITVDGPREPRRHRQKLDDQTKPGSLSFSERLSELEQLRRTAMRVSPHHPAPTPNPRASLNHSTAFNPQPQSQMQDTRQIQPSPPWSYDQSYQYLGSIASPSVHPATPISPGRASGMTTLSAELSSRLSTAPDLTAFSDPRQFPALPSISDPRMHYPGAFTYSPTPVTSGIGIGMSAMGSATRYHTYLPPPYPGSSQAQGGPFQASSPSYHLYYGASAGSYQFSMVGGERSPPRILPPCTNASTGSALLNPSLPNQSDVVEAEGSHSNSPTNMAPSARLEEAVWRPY
Target sequence (Q13951 whole entry, looked up): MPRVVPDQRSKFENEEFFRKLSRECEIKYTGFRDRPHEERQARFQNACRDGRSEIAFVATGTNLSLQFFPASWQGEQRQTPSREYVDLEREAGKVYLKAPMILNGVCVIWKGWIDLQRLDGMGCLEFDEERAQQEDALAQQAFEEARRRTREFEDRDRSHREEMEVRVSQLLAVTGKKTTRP
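His-tagged CBF-beta and biotinylated RUNX1 (30 nM each) were premixed 20 min at room temperature, exposed to compound for 15 min, then given nickel-chelate and streptavidin AlphaScreen beads (50 ng each). After 90 min, AlphaScreen signal was read.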
MBNL1 CUG block = qHTS Assay for Inhibitors of MBNL1-poly(CUG) RNA binding | Muscleblind-like protein 1 (Homo sapiens), Q9NR56 | TR-FRET MBNL1-His/biotin-(CUG)12 binding, 665/545 ratio | Potency, µM (series often up to 57.5 µM), most hits filed as inhibitors | actives 0.036% (n = 280,000); active = well fitted inhibition curve with a large enough effect in the signal ratio, with a control signal flat, not every such curve was filed as active; inconclusive = small, poorly fitted or top-dose-only effect, or effect the other way, or a change in a side signal; inactive = no such curve, though single readings can be large or run the other way; the % refers to the signal ratio
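His-tagged MBNL1 binding to biotinylated (CUG)12 RNA was measured by TR-FRET using terbium anti-His antibody (0.055 ng/ul final) and streptavidin-XL665 (5 nM final). Compounds were titrated 92 nM to 58 uM; 60 min at room temperature.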
D3 ag = qHTS of D3 Dopamine Receptor Agonist: qHTS; AID 652048, 2013; actives 0.58% (n = 410,000); D3R DiscoveRx beta-arrestin cells, luminescence, 90 min; max activation, %; D(3) dopamine receptor (Homo sapiens), P35462; in the data active = max activation above about 30%
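Agonist mode: compounds and dopamine controls were applied to plated cells for 90 min at 37 degrees C after an overnight attachment at 1500 cells/well. Luminescent read-out followed 30 - 60 minutes at room temperature with DiscoveRx detection reagent.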
a7 integrin act = qHTS for Activators of Integrin-Mediated Alleviation for Muscular Dystrophy; alpha7betagal myoblasts, beta-gal FDG fluorescence, 48 h; Potency, µM (titrated, usually from 38.3 µM), hits mostly activators; actives 0.064% (n = 350,000); AID 624291, 2012; also: nearly all actives have a fitted effect of over 60% in size
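Alpha7betagal+/- myoblasts (passage 13) were plated 16-24 hr, then exposed to compounds (1:260 dilution of DMSO stock) for 48 hours at 37C. After MPER lysis, β-galactosidase reporter activity was read as FDG fluorescence (ex 480/em 540) after 30 minutes.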
A number is an active result; . = inactive; ? = inconclusive; / = no result given; ! = not active in a repeat; [ ] = remark or other dose. This is a sample that favours compounds with a hit; in the whole collection about 2.8% have one here. Unless noted, calls follow the shape of the dose curve; as a rule, active = well fitted curve in the direction sought with a large enough effect; inconclusive = small, poorly fitted or top-dose-only effect, or another doubt; inactive = no such curve, though single readings can be large; an effect the other way counts as inactive or inconclusive.

SMILES	D3 antag	PTHR1 agonist	CBFb-RUNX1 inh	MBNL1 CUG block	D3 ag	a7 integrin act
O=C(NCCc1c[nH]c2ccccc12)C(=O)NCC(c1ccco1)N1CCN(c2ccc(F)cc2)CC1 (stereo not drawn)	.	.	.	.	.	.
COc1ccc(N2CCN(CC(O)COc3cc(C)cc(C)c3)CC2)cc1 (stereo not drawn)	.	.	/	.	.	.
Cc1cc2nc(C(C)(C)C)c(Cc3ccccc3)n2c(C)c1Br	-97	?	/	/	.	/
CCN/C=C(\C#N)S(=O)(=O)c1ccc(Br)cc1	.	.	.	/	.	.
CCOC(=O)N/N=C/c1ccccc1-c1cc(OC)ccc1OC	/	/	.	/	/	/
COc1ccc(/C=N/NC(=O)c2cccc(OC(F)(F)C(F)F)c2)cc1O	-76	.	.	.	.	.
FC(F)(F)c1nc2nc(Cl)c(Cl)nc2n1CCCN1CCOCC1	-57	.	/	/	.	.
O=C(O)c1cccc(Nc2ncnc3ccc(Br)cc23)c1	.	8.9µM!	.	/	.	.
CCc1ccc(NC(=O)c2ccccc2SC)cc1	.	.	.	.	30	.
COc1cccc(/C=N/Nc2ncnc3scc(-c4ccccc4)c23)c1O	.	.	.	.[11.5 µM]	37.6	.
Cc1nn(C)cc1S(=O)(=O)NCc1ccccc1Cl	.	.	/	.	.	.
Cc1ccc(COc2ccc(Br)cc2/C=N/O)cc1	-94.2	.	.	.	.	.
COc1ccc(OCC(O)CN2CCN(c3ccc(OC)cc3)CC2)cc1 (stereo not drawn)	?	?	/	.	.	.
CCOCCCNC(=O)C(c1ccc(Cl)cc1)N1CCC2(CC1)OCCO2 (stereo not drawn)	-55	.	.	.	.	.
O=C(c1[nH]c(C(F)(F)F)nc1-c1ccccc1)N1CCCCC1	.	.	/	/	.	/
CN1CCN(c2ccc([N+](=O)[O-])c(-n3nc(-c4ccccc4)c4ccccc4c3=O)c2)CC1	-53	.	.	?	.	.
Cc1cc(=O)oc2cc(OCCSCCN3CCCCC3)ccc12	-66	.	.	.	.	.
Cc1cccc(C2NC(c3cccc(C)c3)C(C)C(=O)C2C)c1 (stereo not drawn)	.	.	/	.	.	.
Cc1ccc(C)c(NS(=O)(=O)c2cc(C(=O)Nc3cccc(N(C)S(C)(=O)=O)c3)ccc2C)c1	.	.	.	.	.	.
COc1ccc(OC)c(C(C)NC(=O)c2ccc(Br)cc2)c1 (stereo not drawn)	.	.	.	.	.	.
Cc1ccc(/C=C/C(=O)N2CCCN(C(=O)/C=C/c3ccc(C)cc3)CC2)cc1	-58.5	.	.	.	.	.
COC(=O)C1CCN(Cc2cc(=O)oc3cc(C)c(Cl)cc23)CC1	.	.	/	.	95	.
O=C(c1cc2ccccc2o1)N1CCN(S(=O)(=O)c2cccs2)CC1	-56.3	.	.	.	.	.[1.53 µM]
COC(=O)c1c(NC(=O)c2ccco2)sc2c1C(C(=O)OC)CC2 (stereo not drawn)	-50	.	.	.	.	.
CC(C)[C@@H](OCc1ccccc1)[C@H](C)/C=N\O[C@@H](C)c1cn([C@H](CO)Cc2ccccc2)nn1	/	/	.[13.1 µM]	/	/	/
SMILES	D3 antag	PTHR1 agonist	CBFb-RUNX1 inh	MBNL1 CUG block	D3 ag	a7 integrin act
Cc1n[nH]c(=S)n(NC(=O)/C=C/C(=O)Nn2c(=S)[nH]nc(C)c2=O)c1=O	.	.	/	?	.	.
COc1ccccc1CN1CCN(C(CC(C)C)c2nnnn2Cc2cccs2)CC1 (stereo not drawn)	-63	.	.	.	.	.
CN(C)S(=O)(=O)c1ccc(-c2csc(N/N=C/c3ccc(O)cc3)n2)cc1	.	.	.	.	35	.
Cc1ccc(S(=O)(=O)NC(=O)c2cc(C)n(-c3ccc(N(C)C)cc3)c2C)cc1	.	.	.	.	.	.
Cc1c(C)n(C)c2ccc(C(=O)NCCCN3CCCCC3)cc12	.	.	/	.	.	.
CCOC(=O)CCc1c(C(=O)OCC)[nH]c(CC)c1C(=O)OCc1ccccc1	.	.	.	.	31	.
N#Cc1ccccc1S(=O)(=O)N1CCN(C(=O)CN(Cc2ccco2)Cc2cccs2)CC1	.	.	/	/	.	.
CCCCCCCCN1C(=O)[C@H](CC(=O)NCCCOCCCC)C[C@@]2(C(=O)OC)CCCCC=C12	.	.	/	/	87	/
CC1(C(=O)NS(=O)(=O)C2CC2)CCCN(C(=O)c2ccco2)C1 (stereo not drawn)	.	.	/	/	.	/
C=CCCC(=O)N1C[C@H]2CON(C)[C@H]2C[C@H]1c1cccc(N2CCOCC2)c1	.	.	/	/	.	.
CCCN1CCN(C(=O)Nc2ccc(OCC)cc2)CC1	.	.	.	.	.	.
CC[C@@]12C(=O)N(c3ccc(OC)cc3)C(=O)N1[C@H](c1cccc(C)c1)[C@@H]1C(=O)N(Cc3ccccc3)C(=O)[C@@H]12	.	.	/	.	45	.
Cc1cc(C)c(NC(=O)COC(=O)c2cccc3c2C(=O)c2ccccc2C3=O)c(C)c1	.	.	?	?	31.7	.
CCc1ccc2c(CN3CCN(S(=O)(=O)c4ccccc4F)CC3)cc(=O)oc2c1	.	.	/	/	.	.
COc1ccc(NS(=O)(=O)c2ccc3c(c2)CCN3C(=O)CCC(=O)O)cc1OC	.	.	/	.	.	.
O=[N+]([O-])c1ccc2c(c1)C(N1CCN(CCO)CC1)Cc1ccc(F)cc1S2 (stereo not drawn)	-106	.	/	/	.	/
c1cnc(N2CCN(Cc3ccc4c(c3)OCO4)CC2)nc1	?	.	.	.	56.2!	/
CC(=O)Oc1ccc([C@@H]2COc3c(ccc4c3C=CC(C)(C)O4)C2)c(OC(C)=O)c1	.	.	/	/	38	.
Cc1cc(C)c(C#N)c(N2CCN(Cc3ccccc3)CC2)n1	-93	.	.	.	.	.
O=C1c2ccccc2C(c2nnnn2-c2ccc3c(c2)OCCO3)N1C1CC1 (stereo not drawn)	.	.	/	/	.	/
Cc1ccc(OCCCN2CCCC2)c(C)c1	-52	.	.	.	.	.
COC(=O)c1cccc(OCCCN2CCC(C(O)(c3ccccc3)c3ccccc3)CC2)c1	-93	.	/	/	.	/
CCOC(=O)C1(Cc2ccccc2C(F)(F)F)CCN(C(C)CSC)CC1 (stereo not drawn)	-54	.	.	.	.	.
CC(Cc1c[nH]c2ccccc12)C(=O)NCc1ccco1 (stereo not drawn)	?	.	/	.	.	.

From PubChem
